These results are taken from PubChem BioAssay (Tox21).

Structures are written as SMILES. The source made the active and inactive calls. Calls come from the whole dose curve.
% is set by controls: 0 for no effect and ±100 for the full control effect.

The assay in a line: qHTS assay to identify small molecule agonists of the sonic hedgehog signaling (Shh) pathway (AID 1259368).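 Note: NIH/3T3-derived 3T3Gli1-Luc cells carrying a stable Gli1-driven firefly luciferase reporter; nearly all actives have a fitted effect of over 15% in size.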 The settings on record: NIH/3T3 Gli1-Luc reporter, luciferase, 24 h; series mostly up to 92.4 µM; activity change: at the top concentration. From the text: National Center for Advancing Translational Sciences [NCATS]
NIH Chemical Genomics Center [NCGC]
U.S. Environmental Protection Agency [EPA]
National Institutes of Environmental Health Sciences [NIEHS]
National Toxicology Program [NTP]
The sonic hedgehog (Shh) pathway is essential for normal embryonic development. Dysregulation of the Shh pathway can cause severe developmental defects in organs. Therefore chemicals that interfere with the pathway are potential developmental toxicants. A cell line designated 3T3Gli1-Luc (DMB/OARSA/CFSAN/FDA, Laurel, MD), a NIH/3T3 derived clone containing stably integrated Gli1-Luc reporter is used to detect chemical interference of the Shh pathway, by changes in the expression of the firefly Luc gene under the control of the Gli1 transcriptional response element. This cell line was used to screen Tox21 libraries for identifying and prioritizing the potential developmental toxicants that interfere Shh pathway.
3T3 Gli1-Luc cells were dispensed at 2,000 per well in 5uL of culture medium into white solid bottom 1536-well plates (Greiner Bio-One, Monroe, NC) using a Multidrop Combi (Thermo Scientific, Waltham, MA) dispenser. The assay plates were incubated at 37 C and 5% CO2 for 4hr, and then 23nL of compounds dissolved in DMSO and positive control were transferred using a Pintool station (Wako, San Diego, CA). The assay plates were incubated at 37C and 5% CO2 for 24hr. For luciferase read, 4uL of Amplite Luciferase reporter gene assay reagent (AAT Bioquest, Inc. Sunnyvale, CA) was added to each well of the assay plates using Flying Reagent Dispenser (FRD, Aurora Discovery, San Diego, CA) and incubated at room temperature for 30min. The luminescence signal was measured using a ViewLux plate reader (Perkin Elmer, Shelton, CT).
On to `CCCCCCCCCCCCCCC[C@H](O)[C@@H](N)CO`, for which the “activity change” value is 0.803% [at 42.5 µM, stronger effect = higher value] (inactive).
Regarding `Oc1cc(O)c(Cl)cc1Cl`, the “activity change” value was -5.26% (inactive).
Same read-out and setting: the figure for `CC(C)c1nnc2ccc(-c3ocnc3-c3cc(F)ccc3F)cn12` is -4.05% (inactive); for `CC(C)=CC=O` it is 2% (inactive); for `O=C(O)c1cccnc1C(=O)O` it is -0.348% (inactive).
For `CCC(C)(C)C1CCC(O)CC1` (stereo not given), the “activity change” value is 1.06% (inactive).
For `CCCCCCCCCOC(C)=O`, the “activity change” value is -0.0293% (inactive).
With `COCc1c(C(C)C)nc(C(C)C)c(/C=C/[C@@H](O)C[C@@H](O)CC(=O)O)c1-c1ccc(F)cc1`, the Potency entry was “inactive”.
Consider `c1ccc(COCc2ccccc2)cc1`, for which the “activity change” value is 3.12% (inactive).
Regarding `O=C1OCCN1/N=C/c1ccc([N+](=O)[O-])o1`, the “activity change” value was -3.79% [at 42.5 µM, stronger effect = higher value] (inactive).
As to `CCCCN(CCCC)CCCOC(=O)c1ccc(N)cc1`, the “activity change” value was -0.209% [at 42.5 µM, stronger effect = higher value] (inactive).
Turning to `O=C(OCCOCCO)c1ccccc1Nc1cccc(C(F)(F)F)c1`, the “activity change” value is 1.95% [at 42.5 µM, stronger effect = higher value] (inactive).
Regarding `CO[Si](C)(OC)OC`, the “activity change” value is -2.24% (inactive).
On the same count and under the same terms, the result for `CC1CC(O)CC(C)(C)C1` (stereo not given) reads -1.05% (inactive); that for `Cc1cnc(C)c(C)n1`, -2.89% (inactive); that for `CC(C)(C)CC(C)(C)c1ccc(OCCO)cc1`, -0.483% (inactive).
On the same count and under the same terms, the result for `CN1C(=O)CC(C)(c2ccccc2)C1=O` (stereo not given) reads 0.0442% [at 42.5 µM, stronger effect = higher value] (inactive); that for `CC[C@@H]([C@H](C)O)n1ncn(-c2ccc(N3CCN(c4ccc(OC[C@@H]5CO[C@@](Cn6cncn6)(c6ccc(F)cc6F)C5)cc4)CC3)cc2)c1=O`, -0.232% [at 42.5 µM, stronger effect = higher value] (inactive); that for `CCOC(=N)CC(=O)OCC`, -2.01% (inactive).
On to `CC1=C(C=O)C(C)(C)CCC1`, for which the “activity change” value was -0.105% (inactive).
In the case of `O=C(CCC1CCN(Cc2ccccc2)CC1)c1ccc2c(c1)NCCCC2`, the “activity change” value was 0.813% [at 42.5 µM, stronger effect = higher value] (inactive).
Regarding `Fc1ccccc1[C@@H](F)COC1CCC(Nc2ncnc3[nH]ncc23)CC1` (stereo not given in full), the “activity change” value is -3.89% (inactive).
With `CCC(=O)Oc1ccc(/C(CC)=C(\CC)c2ccc(OC(=O)CC)cc2)cc1`, the “activity change” value was -5.04% (inactive).
The same measure, in the same setting: the result for `CC(Cl)C(Cl)Cl` (stereo not given) reads -4.32% (inactive); that for `O=[N+]([O-])c1cccc(S(=O)(=O)NCCNS(=O)(=O)c2cccc([N+](=O)[O-])c2)c1`, 0.648% [at 42.5 µM, stronger effect = higher value] (inactive); that for `O=C(CCCCCCC(=O)Nc1ccccc1)NO`, 3.16% [at 42.5 µM, stronger effect = higher value] (inactive).
Consider `O=C(O)C(Cc1cc(I)c(O)c(I)c1)c1ccccc1` (stereo not given), for which the “activity change” value was -0.0556% [at 42.5 µM, stronger effect = higher value] (inactive).
As to `OCCSc1ccccc1`, the “activity change” value is -4.05% (inactive).
The same measure, in the same setting: the figure for `CCOCCn1c(C2CCN(CCc3ccc(C(C)(C)C(=O)O)cc3)CC2)nc2ccccc21` is -0.174% [at 42.5 µM, stronger effect = higher value] (inactive); for `CCc1cccc(N(C)C(N)=Nc2cccc3ccccc23)c1` it is -2.02% [at 42.5 µM, stronger effect = higher value] (inactive).
On the same count and under the same terms, the result for `CCOC(=O)CC(=O)C(=O)OCC` reads -2% (inactive); that for `CO[C@@]12[C@H](COC(N)=O)C3=C(C(=O)C(C)=C(N)C3=O)N1C[C@@H]1N[C@@H]12`, -5.47% [at 42.5 µM, stronger effect = higher value] (inactive).
On the same count and under the same terms, the figure for `Nc1nc(Cl)nc2c1ncn2[C@@H]1O[C@H](CO)[C@@H](O)[C@@H]1F` is 0.297% [at 42.5 µM, stronger effect = higher value] (inactive).
Consider `C=C(C)C(=O)OCCOC(=O)CC(C)=O`, for which the “activity change” value was 0.509% (inactive).
`O=C(O)c1ccc(CO)o1`: the “activity change” value is 0.265% (inactive).
Same read-out and setting: the figure for `CNC(=S)NC` is -3.1% (inactive); for `CC(CCO)CCc1ccccc1` (stereo not given) it is -0.0639% (inactive); for `CCCCCCCCCCCCCCCCBr` it is -0.182% [at 18.9 µM, stronger effect = higher value] (inactive).
As to `CCCCC(CC)COC(=O)COc1ccc(Cl)cc1C` (stereo not given), the “activity change” value is -0.467% (inactive).
Take `CCCCC1C(=O)N(c2ccccc2)N(c2ccc(O)cc2)C1=O` (stereo not given): the “activity change” value is -6.78% [at 42.5 µM, stronger effect = higher value] (inactive).
